PubChem BioAssay (EPA / NIEHS)
Inconclusive results are not listed. Calls of active or inactive are those of the source. How the source made its calls: active means hit-call score of the fitted dose curve at least 0.9, where 1 is the maximum; inconclusive means response in the unintended direction; inactive means score below 0.9.

What follows are molecules tested against Androgen receptor (Homo sapiens) (UniProt P10275) (assay: ATG_AR_TRANS: Attagene TRANS-FACTORIAL HepG2 Assay for human Androgen Receptor (AR) (AID 2282973)). Details: HepG2 Attagene TRANS-FACTORIAL AR reporter transcription.
Chain of Androgen receptor (Homo sapiens) (P10275 whole entry, looked up, the tested form may be a part): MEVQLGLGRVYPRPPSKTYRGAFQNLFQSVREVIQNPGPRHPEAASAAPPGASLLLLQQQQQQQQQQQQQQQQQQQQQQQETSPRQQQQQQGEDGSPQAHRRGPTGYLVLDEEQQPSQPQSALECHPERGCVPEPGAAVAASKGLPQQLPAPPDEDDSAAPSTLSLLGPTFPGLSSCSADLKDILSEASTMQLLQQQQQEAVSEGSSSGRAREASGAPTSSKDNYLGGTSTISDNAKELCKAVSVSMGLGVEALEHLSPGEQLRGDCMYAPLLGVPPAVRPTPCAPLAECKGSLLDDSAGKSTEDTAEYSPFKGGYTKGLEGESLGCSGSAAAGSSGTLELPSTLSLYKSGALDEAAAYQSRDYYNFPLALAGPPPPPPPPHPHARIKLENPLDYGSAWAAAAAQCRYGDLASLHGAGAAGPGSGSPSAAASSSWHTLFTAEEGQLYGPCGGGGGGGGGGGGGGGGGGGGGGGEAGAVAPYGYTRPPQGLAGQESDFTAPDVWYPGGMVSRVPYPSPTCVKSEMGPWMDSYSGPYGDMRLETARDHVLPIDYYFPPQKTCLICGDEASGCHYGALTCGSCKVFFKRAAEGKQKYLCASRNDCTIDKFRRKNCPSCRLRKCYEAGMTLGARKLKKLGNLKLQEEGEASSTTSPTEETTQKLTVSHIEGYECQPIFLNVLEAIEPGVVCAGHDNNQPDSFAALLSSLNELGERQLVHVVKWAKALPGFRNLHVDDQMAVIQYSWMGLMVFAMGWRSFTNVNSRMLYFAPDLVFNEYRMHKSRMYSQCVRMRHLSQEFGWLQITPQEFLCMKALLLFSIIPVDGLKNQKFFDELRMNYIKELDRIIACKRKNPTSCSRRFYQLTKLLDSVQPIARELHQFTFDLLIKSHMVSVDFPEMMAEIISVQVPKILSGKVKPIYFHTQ
In short: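 Transcriptional activity of an exogenous AR–Gal4 fusion read as GAL4-UAS reporter transcript levels in transfected human HepG2 cells after 24 h dosing. Detection via RT-PCR, 6-FAM labelling, HpaI digest and capillary electrophoresis; increase over DMSO baseline.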
In the case of `CC(Oc1cc(Cl)ccc1Cl)C(=O)O` (centres undefined), the outcome is reported as “inactive”. With `CCOC(OCC)C(=O)c1ccccc1` the outcome was “inactive”. For `CC(C)c1ccc2c(c1)CC[C@H]1[C@](C)(CN)CCC[C@]21C`, the outcome was “inactive”. For `C=C(C)[C@H]1CC=C(C)C(=O)C1`, the outcome was “inactive”. `Brc1cc(Br)c(Oc2c(Br)cc(Br)c(Br)c2Br)cc1Br` was tested, and the outcome was “inactive”. For `O=CC(F)(F)C(F)(F)C(F)(F)F`, the outcome was “inactive”. For `CC1COC(=O)O1` (centres undefined), the outcome was “inactive”. For `CC(C)(C)c1ccc(OC2CCCCC2O)cc1` (centres undefined), the outcome was “inactive”. With `CCC(O)CO` (centres undefined) the outcome was “inactive”. For `c1cc[nH]c1`, the outcome was “inactive”. With `O=C1CCCCCCCCCCCC(=O)OCCO1` the outcome was “inactive”. For `Clc1cccnc1`, the outcome was “inactive”. For `CCCOCCOCCOCCO`, the outcome was “inactive”. In the case of `FC1(F)C=CC(F)(F)C1(F)F`, the outcome is reported as “inactive”. `CC(C)(C)c1cc(CCC(=O)NCCCCCCNC(=O)CCc2cc(C(C)(C)C)c(O)c(C(C)(C)C)c2)cc(C(C)(C)C)c1O` was tested, and the outcome was “inactive”. `CC(CC(C)(C)C)CC(C)(C)CC(C)(C)C` (centres undefined) was tested, and the outcome was “inactive”. `O=C[C@@H](O)[C@H](O)[C@H](O)CO` was tested, and the outcome was “inactive”. For `NCCCN1CCN(CCCN)CC1`, the outcome was “inactive”. For `CC(=O)O[C@@H]1C[C@@H]2CC[C@@]1(C)C2(C)C`, the outcome was “inactive”. `CCCCCCCCCCCCCC(=O)OCC(O)CO` (centres undefined) was tested, and the outcome was “inactive”. For `C=CCOC(=O)/C=C\C(=O)OCC=C`, the outcome was “inactive”. For `Oc1ccc(-c2ccccc2)c(Cl)c1`, the outcome was “inactive”. For `C=CC(F)(F)C(F)(F)C(F)(F)C(F)(F)F`, the outcome was “inactive”. `COc1cc2c(c(OC)c1OC)-c1ccc(OC)c(=O)cc1[C@@H](NC(C)=O)CC2` was tested, and the outcome was “inactive”. With `CCCCCCCCCCCCCCCCCC[N+](C)(C)C` the AC50 was 14.5 µM (active). In the case of `CC1=CP(=O)(c2ccccc2)CC1` (centres undefined), the outcome is reported as “inactive”. In the case of `CCCCCCCC1CCCC1=O` (centres undefined), the outcome is reported as “inactive”. For `CC(C)CCOCc1ccccc1`, the outcome was “inactive”. With `CCOc1cccc(-n2cc(C(=O)N3CCN(c4cc(C(=O)O)c5ccccc5c4)CC3)nc2-c2ccc(C)cc2)c1` the outcome was “inactive”. With `CCC(=O)C1CC(C(C)C)CC=C1C` (centres undefined) the outcome was “inactive”. In the case of `O=S(=O)(O)c1ccc(Nc2nc(Nc3ccc(C=Cc4ccc(Nc5nc(Nc6ccc(S(=O)(=O)O)cc6)nc(N(CCO)CCO)n5)cc4S(=O)(=O)O)c(S(=O)(=O)O)c3)nc(N(CCO)CCO)n2)cc1`, the outcome is reported as “inactive”. With `COc1cc(CCC(C)=O)ccc1O` the outcome was “inactive”. `Oc1ccc(Cl)cc1Cc1cc(Cl)ccc1O` was tested, and the outcome was “inactive”. In the case of `CC1=CC2C3C=CC(C3)C2C1C` (centres undefined), the outcome is reported as “inactive”. With `CC1=CC(=O)c2ccccc2C1=O` the outcome was “inactive”. With `CCCCC/C=C\CCC=O` the outcome was “inactive”. With `CC=CC(F)(F)C(F)(F)C(F)(F)F` the outcome was “inactive”. With `CCCCCCOC(=O)C(C)CC` (centres undefined) the outcome was “inactive”. For `CC1=CCC2C(=O)OC(=O)C2C1` (centres undefined), the outcome was “inactive”.
